According to PubChem BioAssay AID1159580 (chemical genetic matrix, 2015):
Hit rate of the full screen: of about 5,500 compounds, about 2,000 (36%) were called active. Not shown: some 18% with an inconclusive outcome. Rule as the data show it: active = normalized growth mostly below about 0.91 (no sharp cut-off); inconclusive = no clear call, values can overlap the other calls; inactive = mostly above about 0.92. The list shows a part of the results.

Assay: chemical genetic growth profiling, strain panel (AID 1159580);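 also: tested at 20 µM; growth read once vehicle control cultures reached saturation at 30 °C; 1 = growth at the plate median or of vehicle wells; lower values mean less growth of the strain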
Conditions: S. cerevisiae deletion strains, growth OD

Measured: normalized growth

COc1ccc(C2CNC(=O)C2)cc1OC1CCCC1 (stereo unspecified)
inactive: locus YAL013W, strain DEP1, hits give low values 1.01 | locus YAL021C, strain ccr4, hits give low values 1 | locus YAL026C, strain drs2, hits give low values 1.02 | locus YAL030W, strain snc1, hits give low values 1.02 | locus YAL040C, strain CLN3, hits give low values 0.999 | locus YBL061C, strain skt5, hits give low values 1.01 | locus YBR009C, strain hhf1, hits give low values 1.02 | locus YBR023C, strain chs3, hits give low values 1.01 | locus YBR171W, strain sec66, hits give low values 1.02 | locus YBR231C, strain swc5, hits give low values 1.02 | locus YBR279W, strain paf1, hits give low values 1.01 | locus YCL011C, strain gbp2, hits give low values 1.01 | locus YCL016C, strain dcc1, hits give low values 1.01 | locus YCL061C, strain MRC1 (second series), hits give low values 1 | locus YCL061C, strain MRC1, hits give low values 1.01 | locus YCL069W, strain vba3, hits give low values 1.01 | locus YCR088W, strain abp1, hits give low values 1.01 | locus YDL005C, strain med2, hits give low values 0.996 | locus YDL040C, strain nat1, hits give low values 1.01 | locus YDR001C, strain nth1, hits give low values 1.01 | locus YDR069C, strain doa4, hits give low values 1.02 | locus YDR137W, strain rgp1, hits give low values 1.02 | locus YDR159W, strain sac3, hits give low values 1.03 | locus YDR195W, strain ref2 1.01 | locus YDR297W, strain sur2, hits give low values 1.01 | locus YDR334W, strain swr1, hits give low values 1.01 | locus YDR335W, strain msn5, hits give low values 1.01 | locus YDR363W, strain ESC2, hits give low values 1.01 | locus YDR392W, strain spt3, hits give low values 1.04 | locus YEL003W, strain gim4, hits give low values 1.01 | locus YEL037C, strain rad23, hits give low values 0.965 | locus YEL061C, strain CIN8 (second series), hits give low values 1.01 | locus YER002W, strain NOP16, hits give low values 0.993 | locus YER015W, strain faa2, hits give low values 1 | locus YER016W, strain bim1, hits give low values 1.01 | locus YER111C, strain swi4, hits give low values 1.02 | locus YER155C, strain BEM2 (second series), hits give low values 1.04 | locus YFR010W, strain ubp6, hits give low values 1 | locus YGL167C, strain pmr1, hits give low values 1.01 | locus YGL173C, strain kem1, hits give low values 1.01 | locus YGL227W, strain vid30, hits give low values 1.01 | locus YGL240W, strain doc1, hits give low values 1.02 | locus YGL253W, strain hxk2, hits give low values 1.03 | locus YHR013C, strain ard1, hits give low values 1.04 | locus YHR027C, strain rpn1, hits give low values 1.01 | locus YHR142W, strain chs7, hits give low values 0.98 | locus YJL092W, strain hpr5, hits give low values 1 | locus YJL095W, strain BCK1 (second series), hits give low values 1.01 | locus YJL115W, strain asf1, hits give low values 1.01 | locus YJL129C, strain trk1, hits give low values 1.02 | locus YJL154C, strain vps35, hits give low values 1 | locus YJL164C, strain tpk1, hits give low values 0.999 | locus YJL166W, strain qcr8, hits give low values 1.02 | locus YJL187C, strain SWE1, hits give low values 1.01 | locus YJR075W, strain HOC1, hits give low values 1.01 | locus YKL160W, strain elf1, hits give low values 0.998 | locus YKR026C, strain gcn3, hits give low values 0.994 | locus YKR091W, strain srl3, hits give low values 1.01 | locus YLL001W, strain dnm1, hits give low values 1.01 | locus YLL026W, hits give low values 1.02 | locus YLL041C, strain sdh2, hits give low values 1.01 | locus YLR027C, strain aat2, hits give low values 1.01 | locus YLR221C, strain rsa3, hits give low values 1.01 | locus YLR258W, strain gsy2, hits give low values 1.01 | locus YLR262C, strain YPT6 (second series), hits give low values 1.02 | locus YLR320W, strain mms22, hits give low values 1.02 | locus YLR342W, strain FKS1, hits give low values 1 | locus YLR357W, strain rsc2, hits give low values 1.01 | locus YLR370C, strain arc18, hits give low values 1.02 | locus YLR384C, strain iki3, hits give low values 0.999 | locus YML120C, strain ndi1, hits give low values 1.01 | locus YMR058W, strain fet3, hits give low values 1.02 | locus YMR125W, strain sto1, hits give low values 1.02 | locus YMR129W, hits give low values 1.02 | locus YMR205C, strain PFK2, hits give low values 1.03 | locus YMR231W, strain pep5, hits give low values 1 | locus YMR263W, strain SAP30, hits give low values 1 | locus YMR307W, strain GAS1, hits give low values 1.03 | locus YNL071W, strain lat1, hits give low values 1.02 | locus YNL175C, strain NOP13, hits give low values 1.01 | locus YNL197C, strain WHI3, hits give low values 1.01 | locus YNL209W, strain ssb2, hits give low values 1.01 | locus YNL224C, strain SQS1, hits give low values 0.995 | locus YNL248C, strain rpa49, hits give low values 0.974 | locus YNL322C, strain KRE1 (second series), hits give low values 0.996 | locus YNR049C, strain mso1, hits give low values 1 | locus YOR001W, strain rrp6, hits give low values 1 | locus YOR070C, strain gyp1, hits give low values 1 | locus YOR080W, strain dia2, hits give low values 1.01 | locus YOR083W, strain WHI5 (second series), hits give low values 1.01 | locus YOR083W, strain WHI5, hits give low values 0.988 | locus YOR106W, strain vam3, hits give low values 0.989 | locus YOR265W, strain rbl2, hits give low values 1.01 | locus YOR270C, strain vph1, hits give low values 1.03 | locus YOR290C, strain snf2, hits give low values 0.996 | locus YPL051W, strain arl3, hits give low values 1 | locus YPL055C, strain LGE1, hits give low values 0.996 | locus YPL078C, strain atp4, hits give low values 0.988 | locus YPL106C, strain sse1, hits give low values 1.04 | locus YPL240C, strain hsp82, hits give low values 1 | locus YPL241C, strain CIN2, hits give low values 1
